# Results filed as inconclusive are left out. Calls of active or inactive are those of the source. Calls follow the shape of the dose curve; as a rule, active = well fitted cell-killing curve with a large enough effect; inconclusive = small, poorly fitted or top-dose-only effect; inactive = no such curve, though single readings can be large or run the other way.
# Assay: qHTS of pediatric cancer cell lines to identify multiple opportunities for drug repurposing: Primary screen for LAN-5 cells (AID 1347100);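 also: plate controls were DMSO neutral control for no effect and bortezomib positive control for full effect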
# Settings: LAN-5 neuroblastoma viability, CellTiter-Glo luminescence, 48 h; series mostly up to 46 µM; activity change, negative = cytotoxic: at the top concentration
# Procedure, shortened: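 Viability after 48 h compound treatment at 37C, 500-1,000 cells/well, read as ATP luminescence with CellTiter-Glo. Primary screens used 11-point (MIPE, 0.78 nM-46 µM) or 8-point (NPC, 0.59 nM-46 µM) final concentrations; follow-up screens used 11-point dilutions.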
row,Structure (SMILES),"activity change, negative = cytotoxic"
1,CCN(CC)C(=O)Nc1ccc(OCC(O)CNC(C)(C)C)c(C(C)=O)c1 (configuration not stated),-8.07% (inactive)
2,CC(C)(O)c1ccccc1CC[C@@H](SCC1(CC(=O)O)CC1)c1cccc(/C=C/c2ccc3ccc(Cl)cc3n2)c1,6.48% (inactive)
3,Cc1cc2c(cc1S(N)(=O)=O)S(=O)(=O)CCC2,-4.02% (inactive)
4,NC(N)=NCCC[C@H](N)C(=O)O,8.53% [at 4.84 µM] (inactive)
5,CC(C)(C)C(=O)C(Oc1ccc(Cl)cc1)n1ccnc1 (configuration not stated),-3.98% (inactive)
6,O=C(O)c1ccccc1-c1ccc(C(F)(F)F)cc1,9.44% (inactive)
7,CC(=O)Oc1c(C)c(C)c2c(c1C)CC[C@@](C)(CCC[C@H](C)CCC[C@H](C)CCCC(C)C)O2,22.8% (inactive)
8,Cc1c(Cl)cccc1Nc1ccccc1C(=O)O,-3.88% (inactive)
9,CCOc1ccc2ccccc2c1C(=O)N[C@@H]1C(=O)N2[C@@H]1SC(C)(C)[C@@H]2C(=O)O,24.3% (inactive)
10,CCCCCCCCCCCCCCCC(=O)NCCO,5.3% (inactive)
11,Cc1ccc(C(C)C)cc2c(C)ccc1-2,14.8% (inactive)
12,O=C1O[C@H](CO)[C@@H](O)[C@H](O)[C@H]1O,-5.64% (inactive)
13,CC(=O)Oc1ccc(C2(c3ccc(OC(C)=O)cc3)C(=O)Nc3ccccc32)cc1,10.9% (inactive)
14,COc1ccc2cc1Oc1cc3c(cc1OC)CC[N+](C)(C)[C@H]3Cc1ccc(cc1)Oc1c(OC)c(OC)cc3c1[C@@H](C2)[N+](C)(C)CC3,17.3% (inactive)
15,CC1=C(CC(=O)O)c2cc(F)ccc2/C1=C\c1ccc(S(C)(=O)=O)cc1,-13.6% (inactive)
16,C#CCN(C)Cc1ccccc1,8.56% (inactive)
17,Cc1ncc([N+](=O)[O-])n1CC(O)CCl (configuration not stated),7.63% (inactive)
